Sampled rows, rich in hits. Any-hit rate of the full collection: about 3.8%.
tim23-1 inh: inhibits growth of tim23-1 mutant yeast | inhibition, % at 20 µM | 1.3% of 330,000 active | S. cerevisiae tim23-1 growth, BacTiter-Glo luminescence, 24 h;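 active means growth inhibition of the mutant yeast at or above 50%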;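 further: temperature-sensitive mutant grown at 25 °C; plate controls were DMSO-treated mutant yeast for no effect and medium wells lacking yeast for full effect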
TIM10 inh: inhibits growth of TIM10 yeast strain. inhibition, % at 10 µM. 1.4% of 330,000 active. S. cerevisiae TIM10 strain growth, BacTiter-Glo luminescence, 24 h;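 active means inhibition of 40% or more at the single tested concentration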;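 further: wild-type TIM10 isogenic control strain grown at permissive 25 °C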
PfHsp90 set2: reduces growth (ATP signal) of yeast expressing P. falciparum Hsp90; S. cerevisiae expressing PfHsp90, BacTiter-Glo ATP, 48 h; yeast lacking PDR1 and PDR3 efflux regulators; AID 504621; 0.32% of 310,000 active; inhibition, % at 9.4 µM;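 active means every replicate shows inhibition above about 80%, whatever the replicate mean, limit read from the data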;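 further: 0% = DMSO neutral controls and 100% = 20 µM radicicol positive controls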
B2AR ag: agonists of human beta-2 adrenergic receptor inducing internalization | P07550 | Am2.2-beta2AR cells, FAP receptor internalization, flow cytometry | response, % (test concentration not listed) | 0.43% of 340,000 active;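 active means response above a set limit, near 3 SD of response in nonfluorescent compounds, cut at about 42% in these data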
Target sequence (P07550 whole entry, looked up): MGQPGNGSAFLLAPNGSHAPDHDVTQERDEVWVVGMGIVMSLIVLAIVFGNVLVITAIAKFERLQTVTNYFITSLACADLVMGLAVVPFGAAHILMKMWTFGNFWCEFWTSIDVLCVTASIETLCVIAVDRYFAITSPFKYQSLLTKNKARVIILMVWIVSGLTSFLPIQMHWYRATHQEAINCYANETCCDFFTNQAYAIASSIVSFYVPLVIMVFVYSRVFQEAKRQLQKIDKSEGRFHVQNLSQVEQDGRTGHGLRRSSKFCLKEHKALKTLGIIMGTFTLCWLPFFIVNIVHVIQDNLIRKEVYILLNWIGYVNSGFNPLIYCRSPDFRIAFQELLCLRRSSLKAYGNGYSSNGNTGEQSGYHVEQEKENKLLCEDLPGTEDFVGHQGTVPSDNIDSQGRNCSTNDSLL
tim10-1 inh: growth inhibitors of tim10-1 mutant yeast; S. cerevisiae tim10-1 ts strain growth, BacTiter-Glo, 24 h; 2.2% of 330,000 active; inhibition, % at 20 µM;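 active means inhibition of at least 40%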;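 further: mutant grown at 25 °C; 0% = DMSO wells with yeast and 100% = wells holding no yeast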
tim10-1 confirm: confirmation of tim10-1 mutant yeast growth inhibitors; AID 463213; 56% of 7,400 active; S. cerevisiae tim10-1 ts strain growth, BacTiter-Glo, 24 h; inhibition, % at 20 µM; shares compounds with tim10-1 inh;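 active means inhibition of yeast growth at or above a set limit in either of two repeat tests at 20 µM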;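 further: tim10-1 mutant grown at permissive 25 °C to find synthetic lethal compounds; 0% = DMSO yeast wells and 100% = medium wells without yeast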
Active calls of the source: *; · = no result shown.

SMILES	tim23-1 inh	TIM10 inh	PfHsp90 set2	B2AR ag	tim10-1 inh	tim10-1 confirm
CCNc1nnc(CSc2nc3ccccc3s2)s1	45	31	16	-3	44*	39*
CCc1ccc(/C=c2\s/c(=C\C(=O)C(C)(C)C)[nH]c2=O)cc1	50	32	-52	-2	53*	44*
Cc1nn(Cc2ccc([N+](=O)[O-])cc2)c(=O)n1N(C)c1ncc(C(F)(F)F)cc1Cl	27	24	9	-2	43*	27*
COc1cccc(C(=O)NCC(=O)OCC(=O)Nc2cc(OC)c([N+](=O)[O-])cc2C)c1	13	0	13	10	9	·
COc1ccc(N2CCN(C(c3ccccc3OC)c3nnnn3Cc3ccco3)CC2)cc1 (stereo not given)	13	4	4	-5	40*	22
CCCCn1c(N)c(N(CCC)C(=O)C2CCCC2)c(=O)[nH]c1=O	1	2	29	-1	-7	·
CC(=O)N(C(C)=O)C1=C(C#N)C2(CCCCC2)Cc2ccccc21	50	34	-15	6	47*	34*
CCOc1ccc(NC(=O)CC2CC(C)(C)OC2=O)cc1 (stereo not given)	6	3	2	5	4	·
Cc1cc(C)n(CC(O)Cn2c3ccc(Br)cc3c3cc(Br)ccc32)c(=O)n1 (stereo not given)	46	23	-7	-5	56*	52*
Cc1cccn2c(=O)c3cc(C(=O)NC4CCCCC4)c(=N)n(Cc4ccccc4)c3nc12	8	5	-1	32	3	·
CCCCNC(=S)NNC(=O)c1cc(-c2ccncc2)nc2ccccc12	27	18	-7	-3	30	·
Cc1ccn2cc(-c3cccc(S(=O)(=O)N4CCCC4)c3)nc2c1	27	9	-50	9	50*	-7
CCc1ccc2oc(C(=O)NCC(c3ccc(OC)cc3)N3CCCCC3)c(C)c2c1 (stereo not given)	26	35	-8	-3	10	·
C=C1C(=O)C23CCC4C(C)(C(=O)OC)CCCC4(C)C2CCC1(O)C3 (stereo not given)	·	·	104*	96*	·	·
COc1ccc(C(C(=O)NC2CCCCC2)N(C(=O)CCl)c2ccc(C)cc2)cc1 (stereo not given)	13	28	-2	44*	35	·
O=C(c1ccc(Cl)cc1)c1ccc(CN2C(=O)c3ccccc3C2=O)o1	17	23	-82	-8	41*	12
CC(CNC(=O)COc1ccccc1)OC(=O)Nc1ccc(Cl)c(Cl)c1 (stereo not given)	41	33	5	3	50*	43*
O=[N+]([O-])c1cc(CN2CCCC2)c2cccnc2c1O	·	·	-22	1	·	·
Cn1c(N)c(NC(=S)NC2CCCCC2)c(=O)n(C)c1=O	·	·	18	-2	·	·
COc1cccc(N=Nc2ccc3ccccc3c2O)c1	32	13	0	-3	46*	31*
Cn1ncc2c(Nc3cccc(Cl)c3)nc(Nc3cccc(Cl)c3)nc21	43	18	108*	7	54*	45*
Cc1nc2ccc([N+](=O)[O-])cc2nc1C	-8	-20	·	2	13	·
COc1ccc(-n2cccc2/C=C2\C(=N)N3N=C(C(C)C)SC3=NC2=O)cc1	25	7	-21	-8	40*	26
Cc1c(C(=O)NCc2cccnc2)oc2ccc(S(=O)(=O)N3CCCCC3)cc12	24	20	20	-2	13	·
Cn1cnnc1Sc1ccc(/C=C/C(=O)c2ccc(O)cc2)cc1[N+](=O)[O-]	37	24	5	28	25	·
SMILES	tim23-1 inh	TIM10 inh	PfHsp90 set2	B2AR ag	tim10-1 inh	tim10-1 confirm
N/C(=N\OC(=O)/C=C/c1ccccc1)c1cccnc1	16	10	0	0	28	·
COc1ccccc1/C=C/[C@@H]1C[C@H]2CN(Cc3cccc(Cl)c3)C(=O)[C@]23CCCN13	27	20	-12	22	43*	26
O=[N+]([O-])c1nn(-c2ccc3c(c2)OCCO3)n(O)c1=NCCCO	4	8	-21	5	16	·
CC(C)(C)C(=O)CSc1ccc(S(=O)(=O)N2CCN(Cc3ccccc3)CC2)cn1	39	24	0	0	42*	36*
O=C(NC1CCCC1)c1cccc(S(=O)(=O)N2CCCC2)c1	5	10	-5	2	10	·
COc1ccccc1NC(=O)c1cc(S(=O)(=O)NC2CCCC2)ccc1F	20	22	-16	2	48*	9
CCOC(=O)[C@H]1[C@H]2COc3ccc(C)cc3[C@@H]2N2C(=O)c3cc(Cl)ccc3NC(=O)[C@@]12C	34	23	-26	10	40*	17
CC(C)C(=O)Nc1ccc(-c2nc3ccccc3c(=O)o2)cc1	37	38	1	-7	56*	41*
Nc1ccc2oc(-c3ccccc3Cl)nc2c1	22	5	19	-2	25	·
Cc1ccc(N=C2NC(=O)/C(=C/c3cccnc3)S2)c(C)c1	47	33	14	7	25	·
Cc1ccc(C(C)(C)NC(=O)C2CCC(=O)N(CC3CCCCC3)C2)cc1 (stereo not given)	22	7	7	-1	23	·
CCC(=O)Nc1cccc(C(=O)/C=C/c2ccccc2)c1	34	20	4	54*	42*	43*
S=C1NC(c2cccs2)=CC(c2ccc(Br)cc2)N1 (stereo not given)	39	13	5	0	41*	33*
CCOC(=O)c1c(NC(C)=O)sc2c(O)c(Br)cc(Br)c12	·	·	-92	5	·	·
C/C(=N\NC(=S)Nc1ccc(C)c(C)c1)c1ccc(N2CCOCC2)cc1	48	31	-4	3	41*	25
O=C1CCN(Cc2ccccc2)C(=S)N1	·	·	-3	-6	·	·
COc1cc(C(=O)Nc2ccc3nc(N4CCOCC4)sc3c2)cc(OC)c1OC	30	22	-9	-1	41*	16
Cc1cc2c(sc3c(C)ccc(C)c32)c(C)n1	45	14	-6	11	48*	18
CCCCCC(=O)NNC(=S)NC(=O)c1cccc([N+](=O)[O-])c1	5	24	-9	-11	22	·
O=C(Nc1ccc(S(=O)(=O)N2CCCCC2)cc1)c1cccnc1Cl	22	20	25	-3	42*	26
Cc1cc(C)n(CCC(=O)Nc2ccc3c(c2)OCCO3)n1	-1	8	3	4	-11	·
COc1ccc(CN(CCN)C2CC(C)N(C)CC2C)cc1 (stereo not given)	-20	-11	-5	0	-12	·
Cc1ccc(NC(=O)c2sc(N)nc2-c2ccccc2)cc1C	41	15	23	-6	49*	37*
